Results from PubChem BioAssay (Tox21).
Records with an inconclusive call do not appear. Calls of active or inactive are those of the source. Unless noted, calls come from the whole dose curve; as a rule, active = well fitted curve in the direction sought with a large enough effect in the repeat runs; inconclusive = weak or mixed curves; inactive = no such curve, though single readings can be large; an effect the other way counts as inactive or inconclusive.

Columns and labels:
[1] = qHTS assay for small molecule agonists of the p53 signaling pathway (AID 651631; calls by dose curve; note: nearly all actives have a fitted effect of over 15% in size); conditions: HCT-116 p53RE-bla reporter, beta-lactamase FRET ratio, 16 h; series mostly up to 73.3 µM
In short: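 Readout was fluorescence from the LiveBLAzer FRET substrate, applied for 2 h at room temperature after 16 h compound exposure at 37 °C. Cells were the p53RE-bla HCT-116 line, with beta-lactamase driven by p53 response elements.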

[2] = qHTS assay for small molecules that induce genotoxicity in human embryonic kidney cells expressing luciferase-tagged ATAD5 (AID 651632); conditions: HEK293T ATAD5-luciferase induction, 16 h; series mostly up to 83.3 µM; note: nearly all actives have a fitted effect of over 15% in size; note: potency is the fitted concentration of half-maximal effect
In short: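 DMSO vehicle served as the control. HEK293T reporter cells, 16 hr at 37C, then 30 min Amplite at room temperature; ATAD5 induction is measured as luciferase activity.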

[3] = qHTS assay for small molecule agonists of the p53 signaling pathway - cell viability (AID 651633; calls by dose curve; note: nearly all actives have a fitted effect of over 30% in size); conditions: p53RE-bla HCT-116 viability, ATP luminescence, 16 h; series mostly up to 83.3 µM
In short: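 Viability counter-read: CellTiter-Glo luminescence (30 min, room temperature) in the same p53RE-bla plates. These plates had been exposed to compounds for 16 h at 37 C.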

[4] = qHTS assay for small molecules that induce genotoxicity in human embryonic kidney cells expressing luciferase-tagged ATAD5 - cell viability (AID 651634; calls by dose curve; note: nearly all actives have a fitted effect of over 25% in size); conditions: HEK293T ATAD5-luc cells viability, CellTiter-Fluor, 15.5 h; series mostly up to 83.3 µM
In short: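 Here HEK293T cells with the ATAD5 luciferase reporter are incubated with test compounds for 15.5 hr, and cytotoxicity is then gauged by measuring protease activity in live cells using fluorescence.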

[5] = qHTS assay for small molecule disruptors of the mitochondrial membrane potential - cell viability (AID 720634; calls by dose curve; note: nearly all actives have a fitted effect of over 20% in size; note: potency is the fitted concentration of half-maximal effect); conditions: HepG2 viability, ATP luminescence (CellTiter-Glo), 1 h; series mostly up to 83.2 µM
In short: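 Viability of HepG2 cells is scored from ATP content by luminescence; cells are exposed to compound for 1 hr at 37 C and 5% CO2, then dosed with m-MPI dye before the CellTiter-Glo reagent.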

[6] = qHTS assay to test for compound auto fluorescence at 590 nm (red) in HepG2 cells (AID 720674); conditions: HepG2 autofluorescence, red 540/590 nm, 1 h; series mostly up to 91.3 µM
In short: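 1 hr compound incubation on HepG2 cells, 37 C, 5% CO2; plate read ex 540 nm / em 590 nm; intensities reported as Rose Bengal sodium equivalents.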

[7] = qHTS assay to test for compound auto fluorescence at 535 nm (green) in HepG2 cells (AID 720675); conditions: green autofluorescence 485/535 nm, 1 h; series mostly up to 91.3 µM
[8] = qHTS assay to test for compound auto fluorescence at 460 nm (blue) in HEK293 cells (AID 720678); conditions: blue autofluorescence 405/460 nm; series mostly up to 91.3 µM
In short: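 Auto fluorescence in the blue band was quantified as triamterene equivalency. HEK293 cells were seeded at 2,000/well, dosed after a 4-5 hr attachment, and kept overnight at 37C before the 405/460 nm reading.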

[9] = qHTS assay to test for compound auto fluorescence at 590 nm (red) in HEK293 cells (AID 720679); conditions: red autofluorescence 540/590 nm; series mostly up to 91.3 µM
In short: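 Autofluorescence equivalency to Rose Bengal sodium, 540/590nm, in HEK293 cells exposed overnight to 23 nL compound per well.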

[10] = qHTS assay to test for compound auto fluorescence at 535 nm (green) in HEK293 cells (AID 720680); conditions: green autofluorescence 485/535 nm; series mostly up to 91.3 µM
[11] = qHTS assay to test for compound auto fluorescence at 460 nm (blue) in HEK293 cell free culture (AID 720681); conditions: cell-free medium, autofluorescence 405/460 nm (blue); series mostly up to 91.3 µM
In short: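 Blue fluorescence (Ex 405/Em 460 nm, triamterene-equivalent) was read immediately after pin transfer of compound or DMSO into medium (DMEM, 10% FBS) without cells.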

[12] = qHTS assay to test for compound auto fluorescence at 535 nm (green) in HEK293 cell free culture (AID 720682); conditions: cell-free medium, green autofluorescence 485/535 nm, hits give high values; series mostly up to 91.3 µM
In short: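 Compounds were pin-transferred into cell-free DMEM with 10% FBS, and green fluorescence was read at excitation 485 nm and emission 535 nm. Intensities were expressed as fluorescein-equivalent values.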

[13] = qHTS assay to test for compound auto fluorescence at 590 nm (red) in HEK293 cell free culture (AID 720683); conditions: cell-free medium autofluorescence, Ex540/Em590 red; series mostly up to 91.3 µM
In short: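 Red-channel autofluorescence of compounds in culture medium (DMEM, 10% FBS), no cells, measured at 540/590 nm. Rose Bengal sodium is the reference fluorophore for equivalence.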

[14] = qHTS assay to test for compound auto fluorescence at 460 nm (blue) in HepG2 cell free culture (AID 720685); conditions: Cell-free culture medium, blue autofluorescence 405/460 nm; series mostly up to 91.3 µM
In short: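 Cell-free plates of MEM plus 10% FBS received 23 nL compound or DMSO vehicle; blue-channel (405/460 nm) intensity scored against triamterene as reference fluorophore.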

[15] = qHTS assay to test for compound auto fluorescence at 535 nm (green) in HepG2 cell free culture (AID 720686); conditions: Cell-free medium, green autofluorescence 485/535 nm; series mostly up to 91.3 µM
[16] = qHTS assay to test for compound auto fluorescence at 460 nm (blue) in HepG2 cells (AID 720687); conditions: autofluorescence 405/460 nm, 1 h; series mostly up to 91.3 µM
In short: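 Blue-channel autofluorescence (Ex/Em 405/460 nm, triamterene-equivalent) was measured after 1 hr compound exposure at 37 C, 5% CO2. Cells were HepG2, plated overnight at 37 C in MEM plus 10% FBS.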

[17] = target: Glucocorticoid receptor (Homo sapiens) (UniProt P04150); experiment: qHTS assay to identify small molecule agonists of the glucocorticoid receptor (GR) signaling pathway (AID 720691; active = well fitted activation curve with a large enough effect in the signal ratio in the repeat runs, not every such curve was filed as active; the % refers to the signal ratio); conditions: GR-bla HeLa, beta-lactamase reporter ratio, 18 h; series mostly up to 62.4 µM
In short: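 Compounds in DMSO, alongside positive controls, were added to GR-bla HeLa reporter cells and incubated 18 h at 37 C; GRE-driven beta-lactamase was detected by fluorescence after 2 h with FRET substrate at room temperature.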

[18] = qHTS assay to test for compound auto fluorescence at 590 nm (red) in HepG2 cell free culture (AID 720684); conditions: cell-free medium autofluorescence, red 540/590 nm; series mostly up to 91.3 µM
In short: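 Cell-free; medium MEM + 10% FBS; compound or DMSO added by pintool; read Ex 540/Em 590 nm; Rose Bengal sodium as red reference fluorophore.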

[19] = target: Glucocorticoid receptor (Homo sapiens) (UniProt P04150); experiment: qHTS assay to identify small molecule antagonists of the glucocorticoid receptor (GR) signaling pathway (AID 720692; active = well fitted inhibition curve with a large enough effect in the signal ratio in the repeat runs, not every such curve was filed as active; the % refers to the signal ratio); conditions: GR-bla HeLa, beta-lactamase FRET ratio, dexamethasone-stimulated, 18 h; series mostly up to 58.5 µM
In short: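 In a 1536-well cell format, compounds were added 4 h after seeding GR-bla HeLa cells, together with dexamethasone at 5 nM final; reporter activity was measured by FRET-substrate fluorescence following 18 h at 37 C.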

[20] = qHTS assay for small molecule disruptors of the mitochondrial membrane potential (AID 720635); conditions: HepG2 mitochondrial membrane potential, Mito-MPS dye ratio; series mostly up to 83.2 µM; note: potency is the fitted concentration of half-maximal effect
In short: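 Mitochondrial membrane potential tracked with Mito-MPS dye, red aggregates (ex 540/em 590 nm) against green monomers (ex 490/em 535 nm). Compound treatment 1 hr at 37C, dye 30 min in HepG2.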
% is set by controls: 0 for no effect and ±100 for the full control effect.

Chain of Glucocorticoid receptor (Homo sapiens) (P04150 whole entry, looked up): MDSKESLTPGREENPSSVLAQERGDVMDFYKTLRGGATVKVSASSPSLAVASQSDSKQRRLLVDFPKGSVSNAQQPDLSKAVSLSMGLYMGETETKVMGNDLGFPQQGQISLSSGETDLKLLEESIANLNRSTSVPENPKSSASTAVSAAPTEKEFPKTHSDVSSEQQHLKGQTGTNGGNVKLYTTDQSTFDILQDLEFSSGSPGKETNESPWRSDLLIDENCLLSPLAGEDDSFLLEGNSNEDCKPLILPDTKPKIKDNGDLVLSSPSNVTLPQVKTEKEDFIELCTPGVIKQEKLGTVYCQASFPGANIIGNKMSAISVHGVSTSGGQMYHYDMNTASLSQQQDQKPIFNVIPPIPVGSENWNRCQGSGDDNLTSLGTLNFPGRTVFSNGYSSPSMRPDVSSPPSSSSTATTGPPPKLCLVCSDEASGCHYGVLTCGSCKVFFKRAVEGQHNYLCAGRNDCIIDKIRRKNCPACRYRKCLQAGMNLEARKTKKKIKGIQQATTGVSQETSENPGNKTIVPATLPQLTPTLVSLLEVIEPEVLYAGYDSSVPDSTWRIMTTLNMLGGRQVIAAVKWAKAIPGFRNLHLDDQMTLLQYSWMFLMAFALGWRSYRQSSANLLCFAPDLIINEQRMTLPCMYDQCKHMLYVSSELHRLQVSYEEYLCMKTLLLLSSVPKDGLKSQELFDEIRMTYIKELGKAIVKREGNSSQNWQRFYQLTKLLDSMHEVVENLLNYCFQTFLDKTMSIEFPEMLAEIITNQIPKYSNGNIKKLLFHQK

OCCCCCCO
inactive: Potency [1] | Potency [2] | Potency [3] | Potency [4] | Potency [5] | outcome [6] | outcome [7] | Potency [8] | outcome [9] | outcome [10] | Potency [11] | outcome [12] | outcome [13] | Potency [14] | outcome [15] | Potency [16] | Potency [17]

CC(C)CCCCCCN
inactive: Potency [1] | Potency [2] | Potency [3] | Potency [4] | Potency [5] | outcome [6] | outcome [7] | outcome [9] | outcome [12] | outcome [13] | outcome [18] | Potency [14] | outcome [15] | Potency [16] | Potency [17] | Potency [19]

CC(=O)NC(Cc1ccccc1)C(=O)O (stereo unspecified)
inactive: Potency [1] | Potency [2] | Potency [3] | Potency [4] | Potency [5] | outcome [6] | outcome [7] | Potency [8] | outcome [9] | outcome [10] | outcome [12] | outcome [13] | Potency [14] | outcome [15] | Potency [16] | Potency [17] | Potency [19]

CSc1nc(NC2CC2)nc(NC(C)(C)C)n1
active: Potency [20] 8.63 µM
inactive: Potency [1] | Potency [2] | Potency [3] | Potency [4] | outcome [6] | outcome [7] | Potency [8] | outcome [9] | outcome [10] | outcome [12] | outcome [13] | outcome [18] | Potency [14] | outcome [15] | Potency [16]

CCC(=O)/C=C/c1ccc(OC)cc1
inactive: Potency [1] | Potency [2] | Potency [3] | Potency [4] | Potency [20] | outcome [6] | outcome [7] | outcome [9] | outcome [10] | Potency [11] | outcome [12] | outcome [13] | outcome [18] | Potency [14] | outcome [15] | Potency [16] | Potency [17]

COC(=O)CCCCCCCCC(=O)OC
inactive: Potency [1] | Potency [2] | Potency [3] | Potency [4] | Potency [5] | outcome [6] | outcome [7] | Potency [8] | outcome [9] | outcome [10] | outcome [12] | outcome [13] | outcome [18] | Potency [14] | outcome [15]

C#CC(C)(O)CC(C)C (stereo unspecified)
inactive: Potency [1] | Potency [2] | Potency [3] | Potency [4] | Potency [5] | outcome [6] | outcome [7] | outcome [9] | outcome [10] | outcome [12] | outcome [13] | outcome [18] | Potency [14] | outcome [15] | Potency [16] | Potency [19]

CCC(C)OC(=O)N1CCCCC1CCO (stereo unspecified)
inactive: Potency [1] | Potency [2] | Potency [3] | Potency [4] | Potency [5] | outcome [6] | outcome [7] | outcome [9] | outcome [10] | Potency [11] | outcome [12] | outcome [13] | outcome [18] | Potency [14] | outcome [15]

CN(C)CCOC(c1ccc(Cl)cc1)c1ccccn1 (stereo unspecified)
inactive: Potency [1] | Potency [2] | Potency [3] | Potency [4] | outcome [6] | outcome [7] | Potency [8] | outcome [9] | Potency [11] | outcome [12] | outcome [13] | outcome [18] | Potency [14] | outcome [15] | Potency [16] | Potency [17] | Potency [19]
active: Potency [5] 5.31 µM

CC/C=C\CCCCO
inactive: Potency [1] | Potency [2] | Potency [3] | Potency [4] | outcome [6] | outcome [7] | Potency [8] | outcome [9] | outcome [10] | Potency [11] | outcome [12] | outcome [13] | outcome [18] | Potency [14] | outcome [15] | Potency [16]

OCCN1C[C@H](O)[C@@H](O)[C@H](O)[C@H]1CO
inactive: Potency [1] | Potency [2] | Potency [3] | Potency [4] | Potency [5] | outcome [6] | outcome [7] | Potency [8] | outcome [9] | outcome [10] | Potency [11] | outcome [12] | outcome [13] | Potency [14] | outcome [15] | Potency [16] | Potency [17] | Potency [19]

COCc1ccc(COC)cc1
inactive: Potency [1] | Potency [2] | Potency [3] | Potency [4] | Potency [5] | outcome [6] | outcome [7] | Potency [8] | outcome [9] | outcome [10] | outcome [12] | outcome [13] | outcome [18] | Potency [14] | outcome [15] | Potency [16]

COCCOC(=O)CC#N
inactive: Potency [1] | Potency [2] | Potency [3] | Potency [4] | Potency [5] | outcome [6] | outcome [7] | Potency [8] | outcome [9] | Potency [11] | outcome [12] | outcome [13] | outcome [18] | Potency [14] | outcome [15] | Potency [17]

COc1ccc(N=[N+]([O-])c2ccc(OC)cc2)cc1
inactive: Potency [1] | Potency [3] | Potency [4] | outcome [6] | outcome [7] | Potency [8] | outcome [9] | outcome [10] | outcome [12] | outcome [13] | outcome [18] | Potency [14] | outcome [15] | Potency [16] | Potency [17]
active: Potency [2] 0.136 µM | Potency [20] 27 µM

N#CCc1ccccc1[N+](=O)[O-]
inactive: Potency [1] | Potency [2] | Potency [3] | Potency [4] | outcome [6] | outcome [7] | Potency [8] | outcome [9] | outcome [10] | Potency [11] | outcome [12] | outcome [13] | outcome [18] | Potency [14] | outcome [15] | Potency [16]

NS(=O)(=O)c1cc2c(cc1C(F)(F)F)NC(Cc1ccccc1)NS2(=O)=O (stereo unspecified)
inactive: Potency [1] | Potency [2] | Potency [3] | Potency [4] | Potency [5] | fluorescence, relative to Rose Bengal [6] 0.0251% [at 18.6 µM] | fluorescence, % of fluorescein control [7] -0.0381% [at 18.6 µM] | fluorescence, % of fluorescent control [9] 0.307% [at 18.6 µM] | fluorescence, % of fluorescein [10] 0.103% [at 18.6 µM] | activity change [12] 0.196% [at 18.6 µM] | fluorescence, % of fluorescent control [13] 0.0682% [at 18.6 µM] | fluorescence, % of Rose Bengal [18] -0.15% [at 18.6 µM] | fluorescence, % of fluorescent control [14] -0.0286% [at 18.6 µM] | fluorescence, % of fluorescein control [15] -0.0871% [at 18.6 µM] | fluorescence, % of fluorescent control [16] 0.0124% [at 18.6 µM]
